According to PubChem BioAssay (NCATS):
Where “and” joins values, the source holds several entries; their conditions need not be identical. Equal values may be shown once. Records with an inconclusive call do not appear. Calls of active or inactive are those of the source. Unless noted, calls follow the shape of the dose curve; as a rule, active = well fitted curve in the direction sought with a large enough effect; inconclusive = small, poorly fitted or top-dose-only effect, or another doubt; inactive = no such curve, though single readings can be large; an effect the other way counts as inactive or inconclusive.

Columns and labels:
[1] = Cell Viability - Jurkat (AID 426;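 active = dose-dependent loss of cell ATP signal giving a full or clear fitted curve, ranked by lower potency value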;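 also: potency is read from the fitted curve at half-maximal effect; cells exposed to compound for 40 hours at 37 °C before ATP read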); conditions: qHTS
Procedure, shortened: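 Seed 5000 Jurkat E6-1 cells/well; add compound; incubate 40 hr at 37 °C; add CellTiter-Glo; wait 20 min at room temperature; read luminescence. Fit concentration-response with Hill equation for AC50.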

[2] = Cell Viability - Hek293 (AID 427;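 active = compounds whose dose-response curve shows a full or clear partial loss of cell viability, called from curve shape rather than a numeric limit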;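 also: potency is read from the fitted curve at half-maximal effect; cells exposed to compound for 40 hours at 37 °C before reading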); conditions: qHTS
Procedure, shortened: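 qHTS, human embryonic kidney (adenovirus-transformed) cells; 40 hr cpd, 37 °C; CellTiter-Glo ATP luminescence. Norm: DMSO = 0, 100 uM tamoxifen = 100% inhibition. Hill-fit AC50.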

[3] = Cell Viability - HUV-EC-C (AID 542); conditions: HUV-EC-C endothelial cell viability, qHTS; series mostly up to 92.2 µM;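 also: cells exposed to compound for 40 hours; % is scaled to controls: 0 for no effect and ±100 for the full control effect; nearly all actives have a fitted effect of over 35% in size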
Procedure, shortened: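 Decrease in cellular ATP, quantified by luciferase luminescence, reflects toxicity in normal human vascular endothelial HUV-EC-C cells given compound for 40 hr in complete culture medium. Values are AC50s from concentration-response curves.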

[4] = Cell Viability - H-4-II-E (AID 543); conditions: H-4-II-E rat hepatoma viability; series mostly up to 92.2 µM;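 also: cells exposed to compound for 40 hours; nearly all actives have a fitted effect of over 35% in size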; also: potency is read from the fitted curve at half-maximal effect
Procedure, shortened: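 Here, cytotoxicity is measured in the rat hepatoma line H-4-II-E as loss of intracellular ATP after 40 hr compound treatment, detected by luciferase luminescence.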

[5] = Cell Viability - SH-SY5Y (AID 544); conditions: SH-SY5Y neuroblastoma cell viability; series mostly up to 92.2 µM;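 also: cells exposed to compound for 40 hours; nearly all actives have a fitted effect of over 55% in size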; also: potency is read from the fitted curve at half-maximal effect
Procedure, shortened: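 Cytotoxicity is scored as a concentration-dependent fall in intracellular ATP in human SH-SY5Y cells treated 40 hr in complete culture medium. Potency is expressed as AC50 from a Hill equation fit.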

[6] = Cellular Toxicity (caspase-3) SHSY5Y (AID 657); conditions: SH-SY5Y caspase-3 activation, DMSO zero, 10 µM staurosporine = 100%; series mostly up to 91.7 µM;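 also: cells exposed to compound for 16 hours at 37 °C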
Procedure, shortened: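 Luminescent caspase-3/7 readout (aminoluciferin release) in SH-SY5Y cells after 16 h compound exposure in complete medium. Activity scaled between DMSO basal and 10 uM staurosporine as 100%; concentration-response fitted to Hill equation for AC50.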

[7] = Cellular Toxicity (caspase-3) SK-N-SH (AID 661); conditions: SK-N-SH caspase-3 activation, qHTS, DMSO as zero, staurosporine as full; series mostly up to 91.7 µM
Procedure, shortened: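 Caspase 3/7 activation is measured as a luminescence increase from aminoluciferin released by substrate cleavage in SK-N-SH cells after 16 hr compound treatment; values are AC50 from concentration-response curves.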

[8] = Cellular Toxicity (caspase-3) H-4-II-E (AID 663); conditions: H-4-II-E rat hepatoma; Potency: caspase-3 activation; series mostly up to 92.2 µM; also: potency is read from the fitted curve at half-maximal effect;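 as to caspase-3 activation: cells exposed to compound for 16 hr before readout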
Procedure, shortened: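 Apoptosis induction is scored as increased luminescence from caspase 3/7 substrate cleavage in rat hepatoma H-4-II-E cells exposed to compound for 16 hr. Activity is scaled between DMSO and 100 uM tamoxifen.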

[9] = Cellular Toxicity (caspase-3) N2a (AID 665); conditions: N2a cells, luminescence, normalized: DMSO 0%, 10 µM staurosporine 100%; series mostly up to 92.2 µM;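 also: compound exposure lasted 16 h at 37 °C before readout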
Procedure, shortened: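 Plated mouse neuroblastoma N2a cells received titrated compounds for 16 h in complete medium. Caspase activity was then detected with a peptide-aminoluciferin luminescent reagent.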

[10] = Cellular Toxicity (caspase-3) NIH 3T3 (AID 666); conditions: NIH 3T3 caspase-3 activation, apoptosis/toxicity, 0% DMSO, 100% is 100 µM tamoxifen; series mostly up to 92.2 µM;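 also: caspase signal read after 16 h compound exposure; 0% = DMSO basal and 100% = 100 µM tamoxifen stimulation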
Procedure, shortened: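 Concentration-response qHTS in NIH 3T3 mouse fibroblasts scores caspase-3/7 activation as rising luminescence after 16 hr compound exposure. Signals are scaled between DMSO-only and 100 uM tamoxifen.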

[11] = Cell Viability - LYMP1-002 - Assay at 16 hr (AID 948); conditions: LYMP1-002 lymphoblastoid cell viability; series mostly up to 92.2 µM; also: potency is read from the fitted curve at half-maximal effect
Procedure, shortened: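 LYMP1-002 human lymphoblastoid cells, 2500/well; 5 hr 37 C; cpd 16 hr 37 C; CellTiter-Glo 30 min RT; luminescence (ATP). Concentration-response, Hill-fit AC50. Pos ctrl tetraoctylammonium bromide.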

[12] = MultiTox-Fluor Cytotoxicity Assay - LYMP1-002 - Live Cells (AID 955); conditions: LYMP1-002 lymphoblastoid live-cell protease fluorescence viability; series mostly up to 46.1 µM; also: % is scaled to controls: 0 for no effect and ±100 for the full control effect
Procedure, shortened: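 Cytotoxicity in the human lymphoblastoid line LYMP1-002 is measured as loss of live-cell protease activity after 16 h treatment in complete culture medium. AC50 is derived from Hill-equation fits of qHTS concentration-response data.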

[13] = MultiTox-Fluor Cytotoxicity Assay - LYMP1-003 - Dead Cells (AID 961); conditions: LYMP1-003 lymphoblastoid cells, dead-cell protease fluorescence; series mostly up to 92.2 µM;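 also: cells exposed to compound for 16 h at 37 °C; nearly all actives have a fitted effect of over 70% in size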
Procedure, shortened: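 LYMP1-003 lymphoblastoid, 2500 cells/well, 5 hr settle then 16 hr cpd at 37 C; MultiTox-Fluor reagent 60 min RT; Ex/Em 485/520 dead-cell signal; norm. DMSO = 0%, 15 uM tetraoctylammonium bromide = 100%; Hill AC50.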

[14] = Cell Viability - LYMP2-003 (AID 965); conditions: LYMP2-003 lymphoblastoid cell viability; series mostly up to 92.2 µM;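 also: cells exposed to compounds for 24 h before reading; nearly all actives have a fitted effect of over 50% in size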; also: potency is read from the fitted curve at half-maximal effect
Procedure, shortened: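 CellTiter-Glo luminescence (cellular ATP) after 24 h compound exposure at 37 C in complete medium; 2500 cells/well, 5 h settling beforehand. Concentration-response fitted to standard Hill equation for AC50. Tetraoctylammonium bromide served as positive control.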

[15] = Cell Viability - LYMP2-018 (AID 985); conditions: LYMP2-018 lymphoblastoid cells, viability (qHTS); series mostly up to 92.2 µM;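 also: compound exposure lasted 24 hr at 37 °C; nearly all actives have a fitted effect of over 50% in size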; also: potency is read from the fitted curve at half-maximal effect
Procedure, shortened: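 Acute cytotoxicity is scored as a concentration-dependent drop in intracellular ATP after 24 hr exposure of the lymphoblastoid line in complete culture medium, measured by luciferase luminescence. Potency is expressed as AC50 from Hill modelling.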

[16] = Cell Viability - LYMP2-020 (AID 986); conditions: series mostly up to 92.2 µM; also: nearly all actives have a fitted effect of over 55% in size; also: potency is read from the fitted curve at half-maximal effect
Procedure, shortened: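 Acute cytotoxicity in a human lymphoblastoid line is scored as a concentration-dependent fall in cellular ATP after 24 hr at 37 C in complete medium. The positive control is tetraoctylammonium bromide, and potency is given as Hill-fit AC50.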

[17] = Cell Viability - LYMP2-022 (AID 987); conditions: LYMP2-022 lymphoblastoid cell viability; series mostly up to 92.2 µM;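 also: cells exposed to compound for 24 hr; nearly all actives have a fitted effect of over 55% in size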; also: potency is read from the fitted curve at half-maximal effect
Procedure, shortened: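 Acute toxicity in a human lymphoblastoid line is scored as decreased intracellular ATP after 24 hr compound treatment at 37 C. ATP is measured by CellTiter-Glo luminescence; curves are fitted with the Hill equation to give AC50.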

[18] = Cell Viability - LYMP2-024 (AID 988); conditions: LYMP2-024 lymphoblastoid cell viability; series mostly up to 92.2 µM;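 also: cells exposed to compound for 24 hr at 37 °C; nearly all actives have a fitted effect of over 60% in size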; also: potency is read from the fitted curve at half-maximal effect
Procedure, shortened: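 Acute toxicity is measured as concentration-dependent loss of intracellular ATP in a human lymphoblastoid line treated 24 hours at 37 C. Luciferase luminescence quantifies ATP; AC50 values come from standard Hill-equation modelling.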

[19] = qHTS assay for small molecule antagonists of retinoid X receptor alpha signaling (AID 588546); conditions: HEK293T RXRa-UAS-bla, beta-lactamase ratio, antagonist mode; measured here: W530 green channel, cytotoxicity proxy;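 also: cells stimulated with 9-cis-retinoic acid as agonist; % is scaled to controls: 0 for no effect and ±100 for the full control effect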
Procedure, shortened: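 Beta-lactamase reporter inhibition, read as CCF4 fluorescence ratio (ex 405, em 460/530 nm) after 2 h at RT. HEK293T UAS-bla cells, 2500/well, were stimulated with 9-cis-RA at 500 or 100 nM final alongside test compound for 18 h at 37 C.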

[20] = qHTS assay for cell viability of HEK293 cells (AID 743288); conditions: ATP luminescence (CellTiter-Glo), 18 h; max response: stronger effect = lower value; also: nearly all actives have a fitted effect of over 50% in size; also: potency is read from the fitted curve at half-maximal effect; as to max response: % is scaled to controls: 0 for no effect and ±100 for the full control effect
Procedure, shortened: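 Environmental chemicals tested in qHTS format against parental HEK293 cells; 18 h treatment, 37 C; read-out ATP luminescence (CellTiter-Glo), 30 min RT development.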

CC1=CC(C)(C)Nc2ccccc21
inactive: Potency [1] > 92 µM | Potency [2] > 92 µM | outcome [3] | Potency [4] | Potency [5] | outcome [6] | outcome [7] | Potency [8] | outcome [9] | outcome [10] | Potency [11] | Potency [12] | Potency [13] | Potency [14] | Potency [15] | Potency [16] | Potency [17] | Potency [18] | max response [20] -4.28% and -1.89%
-11.3% and -9.31%: max response [19]

NC1=NC(S)C2N=CN=C2N1 (stereo not drawn)
active: Potency [1] 0.0486 µM | Potency [2] 1.39 µM | Potency [4] 0.398 µM | Potency [5] 12.6 µM | Potency [8] 2.51 µM | Potency [11] 12.6 µM | Potency [14] 6.31 µM | Potency [15] 7.94 µM | Potency [16] 10 µM | Potency [17] 12.6 µM | Potency [18] 12.6 µM | Potency [20] 2.82 µM
4.34%: max response [19]
inactive: outcome [3] | outcome [6] | outcome [7] | outcome [9] | outcome [10]

c1ccc2c(c1)[nH]c1ccccc12
inactive: Potency [1] > 92 µM | Potency [2] > 92 µM | outcome [3] | Potency [4] | Potency [5] | outcome [6] | outcome [7] | Potency [8] | outcome [9] | outcome [10] | Potency [11] | Potency [12] | Potency [13] | Potency [14] | Potency [15] | Potency [16] | Potency [17] | Potency [18] | max response [20] -7.42% and -16.3%
-0.129% and 3.48%: max response [19]

CCC(O)OC(O)CC (stereo not drawn)
inactive: Potency [1] > 92 µM | Potency [2] > 92 µM | outcome [3] | Potency [4] | Potency [5] | outcome [6] | outcome [7] | Potency [8] | outcome [9] | outcome [10] | Potency [11] | Potency [12] | Potency [13] | Potency [14] | Potency [15] | Potency [16] | Potency [17] | Potency [18] | max response [20] -2.73% [middle of 4 runs]
-6.87% and -7.76%: max response [19]

CCCN(CCC)C(=O)SCC
inactive: Potency [1] > 92 µM | Potency [2] > 92 µM | outcome [3] | Potency [4] | Potency [5] | outcome [6] | outcome [7] | Potency [8] | outcome [9] | outcome [10] | Potency [11] | Potency [12] | Potency [13] | Potency [14] | Potency [15] | Potency [16] | Potency [17] | Potency [18] | max response [20] -7.69% and -8.5%
-11.5% and -6.21%: max response [19]

Cc1ccc([N+](=O)[O-])cc1N
-2.85% and -10.6%: max response [19]
inactive: Potency [1] > 92 µM | Potency [2] > 92 µM | outcome [3] | Potency [4] | Potency [5] | outcome [6] | outcome [7] | Potency [8] | outcome [9] | outcome [10] | Potency [11] | Potency [12] | Potency [13] | Potency [14] | Potency [15] | Potency [16] | Potency [17] | Potency [18] | max response [20] -2.6% and -12%

CC1(C)CC(N=C=O)CC(C)(CN=C=O)C1 (stereo not drawn)
inactive: Potency [1] > 92 µM | Potency [2] > 92 µM | outcome [3] | Potency [4] | Potency [5] | outcome [6] | outcome [7] | Potency [8] | outcome [9] | outcome [10] | Potency [11] | Potency [12] | Potency [13] | Potency [14] | Potency [15] | Potency [16] | Potency [17] | Potency [18] | max response [20] -4.37% and 1.94%
-0.108% and -15.8%: max response [19]

ClCCCl
-8.92% and -8.87% and -8.24%: max response [19]
inactive: Potency [1] > 92 µM | Potency [2] > 92 µM | outcome [3] | Potency [4] | Potency [5] | outcome [6] | outcome [7] | Potency [8] | outcome [9] | outcome [10] | Potency [11] | Potency [12] | Potency [13] | Potency [14] | Potency [15] | Potency [16] | Potency [17] | Potency [18] | max response [20] -0.0928% and -7.5% and -2.25%

COC(=O)CCCCC(=O)OC
inactive: Potency [1] > 92 µM | Potency [2] > 92 µM | outcome [3] | Potency [4] | Potency [5] | outcome [6] | outcome [7] | Potency [8] | outcome [9] | outcome [10] | Potency [11] | Potency [12] | Potency [13] | Potency [14] | Potency [15] | Potency [16] | Potency [17] | Potency [18] | max response [20] -0.912% and -4.94% and -1.91%
-7.1% and -4.41% and 10.6%: max response [19]

O=C(/C=C/c1ccc(O)c(O)c1)O[C@@H](C(=O)O)[C@@H](OC(=O)/C=C/c1ccc(O)c(O)c1)C(=O)O
inactive: Potency [1] > 92 µM | Potency [2] > 92 µM | outcome [3] | Potency [4] | Potency [5] | outcome [6] | outcome [7] | Potency [8] | outcome [9] | outcome [10] | Potency [11] | Potency [12] | Potency [13] | Potency [14] | Potency [15] | Potency [16] | Potency [17] | Potency [18] | max response [20] -0.791%
-0.233%: max response [19]

OCCNCCO
-14.5% and -2.92%: max response [19]
inactive: Potency [1] > 92 µM | Potency [2] > 92 µM | outcome [3] | Potency [4] | Potency [5] | outcome [6] | outcome [7] | Potency [8] | outcome [9] | outcome [10] | Potency [11] | Potency [12] | Potency [13] | Potency [14] | Potency [15] | Potency [16] | Potency [17] | Potency [18] | max response [20] 2.85% and -11.3%

CC(C)=CCCC(C)CCO (stereo not drawn)
-7.35% and -8.91%: max response [19]
inactive: Potency [1] > 92 µM | Potency [2] > 92 µM | outcome [3] | Potency [4] | Potency [5] | outcome [6] | outcome [7] | Potency [8] | outcome [9] | outcome [10] | Potency [11] | Potency [12] | Potency [13] | Potency [14] | Potency [15] | Potency [16] | Potency [17] | Potency [18] | max response [20] 0.805% and -8.34%
